The record followed here is PubChem BioAssay (EPA / NIEHS).

The structures appear in SMILES notation. Calls of active or inactive are those of the source. The calls were made as follows: active = hit-call score of the fitted dose curve at least 0.9, where 1 is the maximum; inactive = score below 0.9.

Conditions in all cases: mRNA level, 48 h; actives raise or lower the signal
Read-out in experiment [1]: Nuclear factor NF-kappa-B p105 subunit (Homo sapiens) (UniProt P19838)
As to the kind of experiment: LTEA_HepaRG_NFKB1: Life Technologies and Expression Analysis (LTEA) Assay for Nuclear Factor Kappa B Subunit 1 (NFKB1) using HepaRG (AID 2283521).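 Also: TaqMan qRT-PCR transcript normalised to ACTB GAPDH and POLR2A housekeeping genes.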 In outline: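 Differentiated human HepaRG cells were exposed for 48 h in serum-free induction medium to eight concentrations (top 100 uM, half-log steps, 0.5% DMSO), in duplicate. NFKB1 mRNA was measured by TaqMan qRT-PCR, normalized to ACTB/GAPDH/POLR2A, and fitted bidirectionally against DMSO.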

Read-out in experiment [2]: Protein phosphatase 2A (PPP2R4), PTPA (gene 5524)
In words: LTEA_HepaRG_PPP2R4: Life Technologies and Expression Analysis (LTEA) Assay for Protein phosphatase 2A (PPP2R4) using HepaRG (AID 2283522). The essentials: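 Readout is PPP2R4 transcript level by microfluidic qRT-PCR after 48 h chemical treatment of human HepaRG liver cells. Concentrations spanned 100 uM downward in half-log steps; gain or loss of signal was fitted relative to DMSO.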

Read-out in experiment [3]: Phosphatase and tensin (PTEN), PTEN (gene 5728)
As to the kind of experiment: LTEA_HepaRG_PTEN: Life Technologies and Expression Analysis (LTEA) Assay for Phosphatase and tensin (PTEN) using HepaRG (AID 2283523). The essentials: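 Read-out is PTEN transcript level by multiplexed TaqMan qRT-PCR after 48 h chemical treatment of human HepaRG cultures in serum-free induction medium. Concentrations spanned 100 uM downward in half-log steps, 0.5% DMSO throughout; activity fitted in both directions against vehicle.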

Read-out in experiment [4]: solute carrier (SLC22A1), SLC22A1 (gene 6580)
As to the kind of experiment: LTEA_HepaRG_SLC22A1: Life Technologies and Expression Analysis (LTEA) Assay for solute carrier (SLC22A1) using HepaRG (AID 2283524). The essentials:
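HepaRG (human liver line), 48 h dosing in serum-free induction medium; 8 conc., half-log down from 100 uM, 0.5% DMSO vehicle, duplicates. Endpoint: SLC22A1 mRNA, qRT-PCR, housekeeping-normalized; gain/loss fit vs DMSO.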

Read-out in experiment [5]: Pyruvate Dehydrogenase Kinase 4 (PDK4), PDK4 (gene 5166)
As to the kind of experiment: LTEA_HepaRG_PDK4: Life Technologies and Expression Analysis (LTEA) Assay for Pyruvate Dehydrogenase Kinase 4 (PDK4) using HepaRG (AID 2283525). In outline: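 In this multiplexed human HepaRG expression assay, cells are treated 48 h with test chemicals across an eight-point range starting at 100 uM. PDK4 mRNA changes, normalized to ACTB/GAPDH/POLR2A, are fitted in both directions relative to vehicle.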

Read-out in experiment [6]: NAD(P)H dehydrogenase [quinone] 1 (NQO1), NQO1 (gene 1728)
In words: LTEA_HepaRG_NQO1: Life Technologies and Expression Analysis (LTEA) Assay for NAD(P)H dehydrogenase [quinone] 1 (NQO1) using HepaRG (AID 2283526). The essentials:
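HepaRG, 48 h post-plating → serum-free induction medium → test chemical 48 h (duplicate, 100 uM top, half-log x8, 0.5% DMSO) → RNA isolation → qRT-PCR, ACTB/GAPDH/POLR2A normalization; bidirectional curve fit vs DMSO baseline.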

Read-out in experiment [7]: Nuclear factor erythroid 2-related factor 2 (Homo sapiens) (UniProt Q16236)
As to the kind of experiment: LTEA_HepaRG_NFE2L2: Life Technologies and Expression Analysis (LTEA) Assay for Nuclear factor erythroid 2-related factor 2 (NFE2L2) Transcription Factor using HepaRG (AID 2283527).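 Also: TaqMan qRT-PCR transcript level normalised to ACTB GAPDH and POLR2A housekeeping genes.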 The essentials: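 Transcript level of NFE2L2 is the read-out, measured by microfluidic TaqMan qRT-PCR and normalized to three housekeeping genes. Human HepaRG cultures received test chemical for 48 h at up to 100 uM in half-log steps. Gain or loss of signal is fitted relative to 0.5% DMSO.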

Read-out in experiment [8]: succinate dehydrogenase complex iron sulfur subunit B (SDHB), SDHB (gene 6390)
As to the kind of experiment: LTEA_HepaRG_SDHB: Life Technologies and Expression Analysis (LTEA) Assay for succinate dehydrogenase complex iron sulfur subunit B (SDHB) using HepaRG (AID 2283528). In outline:
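HepaRG, 48 h exposure, 8-pt half-log series from 100 uM in 0.5% DMSO, duplicates. Readout: SDHB mRNA by Fluidigm qRT-PCR vs housekeeping genes; bidirectional fit relative to DMSO.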

Read-out in experiment [9]: Signal transducer and activator of transcription 3 (Homo sapiens) (UniProt P40763)
As to the kind of experiment: LTEA_HepaRG_STAT3: Life Technologies and Expression Analysis (LTEA) Assay for Signal transducer and activator of transcription (STAT3) using HepaRG (AID 2283529). The essentials:
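Read-out is STAT3 mRNA level by qRT-PCR, normalized to three housekeeping genes, in human HepaRG liver cells treated for 48 h. Concentrations ran from 100 uM downward in half-log steps; curves were fitted for gain or loss relative to 0.5% DMSO.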

Read-out in experiment [10]: solute carrier (SLCO1B1), SLCO1B1 (gene 10599)
In words: LTEA_HepaRG_SLCO1B1: Life Technologies and Expression Analysis (LTEA) Assay for solute carrier (SLCO1B1) using HepaRG (AID 2283530). In outline:
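Differentiated human HepaRG cells were exposed for 48 h in serum-free induction medium to eight half-log concentrations, top 100 uM, in 0.5% DMSO. SLCO1B1 mRNA was measured by qRT-PCR, normalized to ACTB, GAPDH and POLR2A, and fitted bidirectionally against DMSO.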

Read-out in experiment [11]: sulfotransferase 2A1 (SULT2A1), SULT2A1 (gene 6822)
In words: LTEA_HepaRG_SULT2A1: Life Technologies and Expression Analysis (LTEA) Assay for sulfotransferase 2A1 (SULT2A1) using HepaRG (AID 2283531). The essentials: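 HepaRG human liver cells, 48 h exposure in serum-free induction medium to 8 half-log concentrations topping at 100 µM (0.5% DMSO), duplicate wells. SULT2A1 mRNA measured by TaqMan qRT-PCR, normalized to ACTB/GAPDH/POLR2A; bidirectional fit against DMSO.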

Read-out in experiment [12]: Transforming Growth Factor (TGFA), TGFA (gene 7039)
In words: LTEA_HepaRG_TGFA: Life Technologies and Expression Analysis (LTEA) Assay for Transforming Growth Factor (TGFA) using HepaRG (AID 2283532). The essentials: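 HepaRG (human liver line), 48 h exposure, 8 conc. half-log down from 100 uM, 0.5% DMSO vehicle, duplicates; serum-free induction medium. TGFA mRNA by TaqMan qRT-PCR, ACTB/GAPDH/POLR2A normalization; gain/loss fit vs DMSO.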

Read-out in experiment [13]: Transforming Growth Factor (TGFB1), TGFB1 (gene 7040)
In words: LTEA_HepaRG_TGFB1: Life Technologies and Expression Analysis (LTEA) Assay for Transforming Growth Factor (TGFB1) Transporter using HepaRG (AID 2283533). In outline:
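Differentiated HepaRG cells exposed 48 hr in serum-free induction medium to eight half-log concentrations up to 100 uM (0.5% DMSO), duplicate; TGFB1 mRNA by TaqMan qRT-PCR normalised to ACTB, GAPDH, POLR2A; bidirectional fit against DMSO.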

Read-out in another experiment: TIMP1, TIMP1 (gene 7076)
As to the kind of experiment: LTEA_HepaRG_TIMP1: Life Technologies and Expression Analysis (LTEA) Assay for TIMP1 using HepaRG (AID 2283534).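 Also: TaqMan qRT-PCR signal normalized to ACTB GAPDH and POLR2A housekeeping genes.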 The essentials: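 Differentiated HepaRG cells exposed 48 h in serum-free induction medium, duplicates, eight half-log concentrations from 100 uM in 0.5% DMSO. TIMP1 mRNA by qRT-PCR normalized to ACTB, GAPDH, POLR2A; bidirectional fitting against DMSO.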

Read-out in experiment [14]: Tumor necrosis factor receptor 1 (TNFRSF1A), TNFRSF1A (gene 7132)
In words: LTEA_HepaRG_TNFRSF1A: Life Technologies and Expression Analysis (LTEA) Assay for Tumor necrosis factor receptor 1 (TNFRSF1A) using HepaRG (AID 2283535). The essentials: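 Differentiated HepaRG cells in serum-free induction medium, exposed 48 h in duplicate to 8 half-log concentrations up to 100 uM in 0.5% DMSO. TNFRSF1A mRNA by Fluidigm TaqMan qRT-PCR, normalized to ACTB, GAPDH, POLR2A; bidirectional fit.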

Read-out in experiment [15]: Thyroid Hormone Responsive (THRSP), THRSP (gene 7069)
In words: LTEA_HepaRG_THRSP: Life Technologies and Expression Analysis (LTEA) Assay for Thyroid Hormone Responsive (THRSP) using HepaRG (AID 2283536). The essentials: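 mRNA induction or loss relative to 0.5% DMSO vehicle was fitted bidirectionally across an eight-point curve whose highest exposure was 100 uM. Human HepaRG liver cells received chemicals in duplicate over 48 h before RNA extraction.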

Read-out in experiment [16]: Cellular tumor antigen p53 (Homo sapiens) (UniProt P04637)
In words: LTEA_HepaRG_TP53: Life Technologies and Expression Analysis (LTEA) Assay for Tumor Protein P53 (TP53) using HepaRG (AID 2283537). In outline: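 HepaRG, 48 h exposure, top 100 uM, half-log 8-point, 0.5% DMSO vehicle, duplicates. Read: TP53 mRNA by TaqMan qRT-PCR, normalised to ACTB/GAPDH/POLR2A; bidirectional fit vs DMSO.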

Read-out in experiment [17]: UDP glucuronosyltransferase (UGT1A1), UGT1A1 (gene 54658)
In words: LTEA_HepaRG_UGT1A1: Life Technologies and Expression Analysis (LTEA) Assay for UDP glucuronosyltransferase (UGT1A1) using HepaRG (AID 2283538). In outline: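 Readout is UGT1A1 transcript level by qRT-PCR, normalized to three housekeeping genes, after 48 h chemical treatment of HepaRG cells. Concentrations ran from 100 uM down in half-log steps with 0.5% DMSO, and gain or loss relative to DMSO was fitted.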

Read-out in experiment [18]: UDP glucuronosyltransferase (UGT1A6), UGT1A6 (gene 54578)
In words: LTEA_HepaRG_UGT1A6: Life Technologies and Expression Analysis (LTEA) Assay for UDP glucuronosyltransferase (UGT1A6) using HepaRG (AID 2283539). The essentials:
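Differentiated HepaRG cells, ~100,000/well, were exposed for 48 h in serum-free induction medium with 0.5% DMSO to 8-point half-log series topping at 100 uM, in duplicate. mRNA measured by Fluidigm TaqMan qRT-PCR, normalized to ACTB, GAPDH and POLR2A.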

Read-out in experiment [19]: X-box binding protein 1 (XBP1), XBP1 (gene 7494)
As to the kind of experiment: LTEA_HepaRG_XBP1: Life Technologies and Expression Analysis (LTEA) Assay for X-box binding protein 1 (XBP1) using HepaRG (AID 2283540). In outline:
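Differentiated human HepaRG cells in serum-free induction medium exposed 48 h in duplicate to eight half-log concentrations up to 100 uM in 0.5% DMSO. XBP1 mRNA measured by Fluidigm TaqMan qRT-PCR, normalized to ACTB, GAPDH, POLR2A; bidirectional fitting against DMSO.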

Sequence of Cellular tumor antigen p53 (Homo sapiens) (P04637 whole entry, looked up): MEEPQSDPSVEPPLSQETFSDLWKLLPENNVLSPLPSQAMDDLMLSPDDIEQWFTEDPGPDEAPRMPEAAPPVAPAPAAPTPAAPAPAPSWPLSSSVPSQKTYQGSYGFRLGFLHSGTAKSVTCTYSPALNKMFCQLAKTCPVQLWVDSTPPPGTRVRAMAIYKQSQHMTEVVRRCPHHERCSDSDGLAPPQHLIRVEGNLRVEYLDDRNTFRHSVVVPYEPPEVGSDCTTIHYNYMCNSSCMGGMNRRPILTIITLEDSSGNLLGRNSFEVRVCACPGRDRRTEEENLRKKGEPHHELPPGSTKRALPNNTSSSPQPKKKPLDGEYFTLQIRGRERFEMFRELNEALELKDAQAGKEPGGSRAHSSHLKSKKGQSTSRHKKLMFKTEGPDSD
Sequence of Nuclear factor erythroid 2-related factor 2 (Homo sapiens) (Q16236 whole entry, looked up): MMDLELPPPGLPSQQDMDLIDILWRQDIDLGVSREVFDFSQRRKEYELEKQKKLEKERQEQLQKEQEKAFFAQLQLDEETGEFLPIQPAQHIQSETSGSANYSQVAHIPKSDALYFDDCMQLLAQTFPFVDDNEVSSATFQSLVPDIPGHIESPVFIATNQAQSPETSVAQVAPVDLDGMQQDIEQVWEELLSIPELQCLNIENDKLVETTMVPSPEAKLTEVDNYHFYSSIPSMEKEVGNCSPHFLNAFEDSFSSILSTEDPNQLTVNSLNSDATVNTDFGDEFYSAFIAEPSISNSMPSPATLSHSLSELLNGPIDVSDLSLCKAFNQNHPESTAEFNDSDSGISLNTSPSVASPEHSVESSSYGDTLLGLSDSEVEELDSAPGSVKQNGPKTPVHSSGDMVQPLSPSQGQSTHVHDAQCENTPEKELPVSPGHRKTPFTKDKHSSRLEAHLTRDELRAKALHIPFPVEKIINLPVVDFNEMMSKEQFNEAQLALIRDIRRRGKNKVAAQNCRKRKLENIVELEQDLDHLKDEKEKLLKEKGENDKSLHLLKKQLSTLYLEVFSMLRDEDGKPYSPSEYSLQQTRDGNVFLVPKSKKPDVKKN
Sequence of Nuclear factor NF-kappa-B p105 subunit (Homo sapiens) (P19838 whole entry, looked up): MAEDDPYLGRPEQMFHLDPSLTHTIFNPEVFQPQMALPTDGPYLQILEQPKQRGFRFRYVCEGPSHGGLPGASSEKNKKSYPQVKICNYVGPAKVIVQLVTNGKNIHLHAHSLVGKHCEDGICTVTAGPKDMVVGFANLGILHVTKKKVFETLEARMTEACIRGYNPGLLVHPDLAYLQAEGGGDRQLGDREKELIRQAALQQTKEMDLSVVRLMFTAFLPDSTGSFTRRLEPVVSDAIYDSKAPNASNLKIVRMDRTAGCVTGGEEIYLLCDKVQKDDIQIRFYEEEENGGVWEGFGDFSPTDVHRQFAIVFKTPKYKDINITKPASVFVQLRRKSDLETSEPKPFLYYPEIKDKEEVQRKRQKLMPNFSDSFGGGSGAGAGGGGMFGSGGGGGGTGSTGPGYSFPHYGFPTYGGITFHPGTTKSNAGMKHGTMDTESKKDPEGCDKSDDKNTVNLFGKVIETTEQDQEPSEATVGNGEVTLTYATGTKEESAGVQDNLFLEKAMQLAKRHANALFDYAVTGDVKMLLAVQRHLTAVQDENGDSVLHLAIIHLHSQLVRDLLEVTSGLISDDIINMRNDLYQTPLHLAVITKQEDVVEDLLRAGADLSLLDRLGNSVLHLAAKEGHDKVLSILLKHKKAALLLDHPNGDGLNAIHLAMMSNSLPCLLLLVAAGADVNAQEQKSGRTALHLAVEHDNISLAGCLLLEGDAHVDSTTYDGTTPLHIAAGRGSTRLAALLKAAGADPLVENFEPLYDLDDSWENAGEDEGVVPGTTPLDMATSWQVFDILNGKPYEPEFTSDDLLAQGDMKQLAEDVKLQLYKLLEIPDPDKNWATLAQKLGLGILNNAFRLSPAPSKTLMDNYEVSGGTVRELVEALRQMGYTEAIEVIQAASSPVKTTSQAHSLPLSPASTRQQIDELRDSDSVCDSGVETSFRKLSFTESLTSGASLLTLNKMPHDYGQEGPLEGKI
Sequence of Signal transducer and activator of transcription 3 (Homo sapiens) (P40763 whole entry, looked up): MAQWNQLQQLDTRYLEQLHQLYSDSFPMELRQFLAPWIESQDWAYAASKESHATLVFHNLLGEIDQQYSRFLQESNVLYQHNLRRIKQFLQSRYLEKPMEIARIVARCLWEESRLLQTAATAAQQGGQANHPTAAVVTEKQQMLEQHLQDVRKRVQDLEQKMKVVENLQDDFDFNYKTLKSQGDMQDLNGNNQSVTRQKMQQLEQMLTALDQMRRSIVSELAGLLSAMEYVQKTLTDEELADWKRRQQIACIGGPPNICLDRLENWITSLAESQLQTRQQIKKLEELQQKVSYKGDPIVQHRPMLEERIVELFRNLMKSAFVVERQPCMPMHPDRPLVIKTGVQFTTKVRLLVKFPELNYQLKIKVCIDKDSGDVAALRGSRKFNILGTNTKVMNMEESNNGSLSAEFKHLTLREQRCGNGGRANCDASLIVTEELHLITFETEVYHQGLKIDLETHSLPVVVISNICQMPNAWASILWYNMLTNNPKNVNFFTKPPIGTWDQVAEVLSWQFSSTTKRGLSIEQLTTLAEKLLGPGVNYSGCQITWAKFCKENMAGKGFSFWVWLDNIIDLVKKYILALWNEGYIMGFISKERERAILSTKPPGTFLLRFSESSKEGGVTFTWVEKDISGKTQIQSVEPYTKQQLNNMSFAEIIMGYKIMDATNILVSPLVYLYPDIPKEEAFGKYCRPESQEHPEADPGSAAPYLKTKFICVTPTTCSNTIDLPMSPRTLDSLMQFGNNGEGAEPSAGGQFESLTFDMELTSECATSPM

As for `O=C(O)c1ccc([N+](=O)[O-])cc1`, the compound was classed as inactive in experiment [1], in experiment [2], in experiment [3], in experiment [4], in experiment [5] and in [6]. Moreover, the result in experiment [7], in experiment [8], in experiment [9], in experiment [10], in experiment [11] and in experiment [12] was inactive. Besides, the outcome in [13] is “inactive”; in the experiment with TIMP1, TIMP1 (gene 7076), “inactive”; in experiment [15], “inactive”; in experiment [16], “inactive”; in experiment [17] it was “inactive”; in experiment [18] it was “inactive”. Besides, in [19], the compound was classed as inactive. In addition, the AC50 in [14] was 646 nM (active).
